The source made the active and inactive calls.
Experiment: osmotic lysis modulators in infected erythrocytes, primary screen, PSAC antagonist project, cell-based, P. falciparum Indochina, OD700, 3 h (AID 1156)
Conditions: higher = more signal, called active from +8 up or from −8 down

z-score, inactive:
COc1cc(Cc2cc3c(c(-c4ccccc4)n2)[Si](C(C)C)(C(C)C)OC3)cc(OC)c1OC 0.84
COCCOC(=O)N1C(=O)[C@@]2(c3cc(C#CCC(C(=O)OC)C(=O)OC)ccc31)[C@H](C(N)=O)[C@H]1C(=O)O[C@H](c3ccccc3)[C@H](c3ccccc3)N1[C@@H]2c1ccccc1OCCO 2.67
C[C@@]1([C@@H](NS(=O)(=O)c2cccc3cccnc23)c2ccc(-c3ccccc3)cc2)C[C@H]1C1CCCCC1 1.39
C=C(C(=O)CC[C@@H](OC(=O)c1ccccc1-c1ccccc1C(=O)O)c1ccc(CO)o1)C(C)C 0.365
CCOC(=O)C1=CCC(c2cccn2C(=O)OC(C)(C)C)N(S(=O)(=O)c2ccc(C)cc2)C1 (stereo unspecified) 0.312
O=C1N(Cc2ccccc2)c2ccccc2C[C@@]12N=C(c1ccc(OCCCO)cc1)O[C@H]2c1ccccc1 3.39
Cc1ccc(S[C@]2(C(=O)NC3CC3)CC(=O)N(C3Cc4ccccc4C3)[C@@H]2c2ccc(CO)cc2I)cc1 0.202
CCc1cccc(NC(=O)O[C@H]2[C@H](OC(=O)Nc3ccccc3-c3ccccc3)[C@H](OC(=O)Nc3ccccc3-c3ccccc3)[C@@H](OC)O[C@@H]2CO)c1 0.17
CC(C)C[C@H]1NC(=O)CNC(=O)[C@@]23C(=O)N[C@@H](Cc4ccccc4)C2[C@H](C)[C@@]2(C)O[C@H]2C3/C=C/C/C=C\CNC1=O (stereo partly specified) -0.352
C=C(/C=C\CNS(=O)(=O)c1ccc(C)cc1)[C@H](O)[C@H]1CCCN1S(=O)(=O)c1ccccc1[N+](=O)[O-] 1.03
C[C@]1(C(=O)O)c2ccccc2C(=O)N(Cc2cc(C(F)(F)F)cc(C(F)(F)F)c2)[C@H]1c1ccc(CO)cc1 -0.173
COC(=O)C(CC#Cc1ccc2c(c1)[C@]1(C(=O)N2)[C@H](c2ccc(OCCO)cc2)N2[C@H](c3ccccc3)[C@H](c3ccccc3)OC(=O)[C@H]2[C@@H]1C(N)=O)C(=O)OC -0.623
CN1C(=O)C2C=CC(C(O)c3ccc(I)cc3)N(N(c3ccccc3)c3ccccc3)C2C1=O (stereo unspecified) 0.537
COc1ccc([Si](C)(C)[C@@H]2[C@@H](CC(=O)N(CCO)Cc3ccccc3)O[C@]3(C(=O)N(Cc4cccc(I)c4)c4ccccc43)[C@H]2C)cc1 -0.0382
COc1ccc([Si](C)(C)[C@H]2[C@H](CC(=O)N3CCC[C@H]3CO)O[C@@]3(C(=O)N(Cc4cccc(N5CCCCC5=O)c4)c4ccccc43)[C@@H]2C)cc1 0.318
O=C1C2C=CC(C(O)C3CCCCC3)N(Nc3ccccc3F)C2C(=O)N1c1ccccc1 (stereo unspecified) 2.77
C=C(COC)/C(=C/C[C@@H](OC(C)=O)c1cccc(OCCO)c1)c1cnc2ccccc2c1 0.377
COC(=O)C1=CC(c2ccc(CO)cc2)=CC(C2CC2)N(Cc2cc3c(cc2Br)OCO3)C=C1C(=O)OC (stereo unspecified) 0.954
O=C/C=C/c1ccc(-c2ccccc2)cc1 -0.103
COc1ccc(C(O)C2C=CC3C(=O)N(C)C(=O)C3N2Nc2ccccc2)cc1 (stereo unspecified) 0.213
COCCOC(=O)N1C(=O)[C@@]2(c3cc(C#CCNC(N)=O)ccc31)[C@H](c1ccccc1OCCO)N1[C@H](c3ccccc3)[C@H](c3ccccc3)OC(=O)[C@H]1[C@@H]2C(=O)N1CCCCCCC1 0.346
CC1C2C(CCCO)=CC(C3C(=O)N(C(N)=O)C(=O)C23)N1Cc1cccc(OC(F)(F)F)c1 (stereo unspecified) -0.308
CCCC=C(CCC)[C@@H](NC(=O)c1ccc(C(=O)OC)cc1)c1ccc(C(=O)OC)cc1 1.33
COc1ccc(C#Cc2ccc3c(c2)[C@]2(C(=O)N3)[C@H](c3ccccc3OCCO)N3[C@H](c4ccccc4)[C@H](c4ccccc4)OC(=O)[C@H]3[C@@H]2C(=O)NC[C@H](O)c2ccccc2)cc1 0.0857
C=C(C(=O)CC[C@@H](OC(=O)c1ccccc1-c1ccccc1C(=O)O)c1cccc(OCCO)c1)C(C)C 0.51
C[C@]1(C(=O)NC2CC2)c2ccccc2C(=O)N(Cc2cc(F)cc(C(F)(F)F)c2)[C@H]1c1ccc(CO)cc1 0.678
C=C(COC)C(=O)CC[C@H](OC(C)=O)c1ccccc1OCCO 0.537
CCOC(=O)C[C@H]1[C@H](OC(=O)Cc2ccc3c(c2)OCO3)[C@@H](NC(=O)CC(C)C)c2cc(OCCCO)ccc2N1C(=O)c1ccc2ccccc2n1 -0.161
O=C1C[C@@](C(=O)NCC(F)(F)F)(c2ccc([N+](=O)[O-])cc2)[C@@H](c2ccc(CO)cc2I)N1CC12CC3CC(CC(C3)C1)C2 -0.0836
COc1cc(CO)cc(I)c1O[C@H]1C=C(C(=O)NCCO)C[C@@H](N(CCN2CCOCC2)C(=O)C2CCCO2)[C@@H]1O (stereo partly specified) 0.483
O=C1C2C=CC(C(O)C(c3ccccc3)c3ccccc3)N(Nc3ccccc3F)C2C(=O)N1c1ccccc1 (stereo unspecified) 0.663
COC(=O)C[C@H]1O[C@]2(C(=O)N(C)c3ccccc32)[C@@H](C)[C@@H]1[Si](C)(C)c1ccccc1 1.1
CC(C)(C)OC(=O)CC[C@]1(C(=O)N2CCOCC2)COC(c2ccc(OCCCO)cc2)=N1 0.384
C=C(CC1([C@@H](NP(=O)(c2ccccc2)c2ccccc2)[C@H]2C[C@@H]2CCCC)CC1)c1cccc(OC)c1 1.36
COc1ccc(C(=O)Nc2cccc(CN3C(=O)[C@]4(O[C@H](CC(=O)N(CCO)Cc5ccccc5)[C@@H]([Si](C)(C)c5ccc(OC)cc5)[C@@H]4C)c4ccccc43)c2)cc1 0.0064
CC[C@@H](O[Si](C#C[Si](C(C)C)(C(C)C)C(C)C)(C(C)C)C(C)C)c1cn([C@H](CO)Cc2ccccc2)nn1 -0.68

From PubChem BioAssay
